Hits are enriched below; roughly 7.3% of the tested compounds scored in any of these assays.
HCV inhibitor: blocks hepatitis C virus | Huh7.5.1 HCVcc-Cre infection, luciferase reporter, 44 h | actives 3.4% (n = 340,000) | Potency, µM (highest dose often 41.8 µM), for inactives: at the highest dose activity change, negative = inhibition, actives largely listed as inhibitors | AID 651820; active = well fitted inhibition curve with a large enough effect; inconclusive = small, poorly fitted or top-dose-only effect, or another doubt; inactive = no such curve, though single readings can be large or run the other way; also: potency is read from the fitted curve at half-maximal effect
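Infectious HCVcc-Cre (~0.5 moi) was added to cells just after compound, with cells seeded 4 h earlier at 1,000 per well. Luciferase activity after 44 h culture reported infection; substrate was incubated 15 min at room temperature before reading.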
HCMV inh: human cytomegalovirus inhibition; HFF cells, HCMV-luciferase reporter, 72 h; hits give low values; activity change, negative = inhibition, % at 57.5 µM; actives 4.5% (n = 410,000); AID 1259415; in the data active = activity change below about -60%; inconclusive = no clear call, values can overlap the other calls; inactive = above about -39%
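Screen run at 2 compound doses on HFFs infected with reporter HCMV, MOI 1 PFU/cell. Luciferase activity from cell lysates at 72 h post infection gave inhibition relative to buffer-only and Salinomycin wells.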
Vaccinia mCherry: inhibitors of vaccinia virus infection (mCherry reporter signal); Vaccinia virus mCherry reporter infection, fluorescence; actives 0.63% (n = 310,000); Potency, µM (titrated, usually from 36.5 µM), without a hit: top-dose activity change, negative = inhibition, most hits filed as inhibitors; AID 720579; calls by dose curve; tested in A549 cells; also: potency is read from the fitted curve at half-maximal effect; nearly all actives have a fitted effect of over 35% in size
FMDV inh: blocks foot and mouth disease virus; FMDV antiviral cell-based qHTS; Potency, µM (series often up to 57.9 µM), without a hit: at the top dose activity change, negative = inhibition, actives largely listed as inhibitors; actives 1.2% (n = 410,000); AID 1159524; calls by dose curve; tested in HEK293T cells; also: read-out not given here; potency is read from the fitted curve at half-maximal effect; nearly all actives have a fitted effect of over 45% in size
Vaccinia Venus: inhibitors of vaccinia virus (Venus reporter) | Vaccinia virus Venus reporter expression, fluorescence | Potency, µM (doses to about 36.5 µM), for the others: at the top dose activity change, negative = inhibition, most hits filed as inhibitors | actives 0.46% (n = 330,000); calls by dose curve; tested in A549 cells; also: potency is read from the fitted curve at half-maximal effect; nearly all actives have a fitted effect of over 30% in size
* = called active by the depositor; i = inactive; ? = inconclusive; / = not tested or not shown; ! = not confirmed by another sample; [ ] = remark or other dose. % is scaled to controls: 0 for no effect and ±100 for the full control effect.

SMILES	HCV inhibitor	HCMV inh	Vaccinia mCherry	FMDV inh	Vaccinia Venus
O=C(Oc1c(Cl)cc(Cl)c2cccnc12)c1ccco1	?	-101.7*	12.6µM*	?	?
CCc1ccc(-c2nc(CN3CCCC(C(=O)NCc4ccc(C)cc4)C3)c(C)o2)cc1 (configuration not stated)	/	11.5	?	?	-20.9%
Cc1nc2ccccc2c(N)c1C(=O)/C=C/c1ccccc1	11.2µM*	-98.5*	15.8µM*	17.8µM*	?
CN(C)c1ccc(/C=C/[N+](=O)[O-])cc1	9.7%	4.3	-2.4%	-28.1%	-10.1%
COc1ccc(N/C=C/C(=O)c2cc(OC)c(OC)c(OC)c2)cc1	19.6%	-80.1*	?	12.8%	?
CCc1ccccc1N1CC(c2nc3ccccc3n2CCC2CCCCC2)CC1=O (configuration not stated)	/	-107.7*	i	?	?
CC(C)=CC1C(C(=O)OC(C#N)c2cccc(Oc3ccccc3)c2)C1(C)C (configuration not stated)	/	11.0	/	/	/
Cc1sc2nc(SCC(=O)NCc3ccco3)n(CCc3ccccc3)c(=O)c2c1C	12.3%	-67.8*	/	0.0%	/
COc1ccc(Cl)cc1NC(=O)c1cc(C)nc2c1c(C)nn2-c1ccccc1	/	0.8	-5.7%	-3.7%	-10.8%
CC(=O)c1ccc(NC(=O)c2cnc(N3CCCC3)nc2C)cc1	/	-0.8	9.2%	?	-5.6%
CCOc1ccc(Oc2c(/C=N/NC(=O)COc3ccccc3OC)c(C)nn2-c2ccccc2)cc1	12.6µM*	-18.6	-17.9%	-28.8%	?
CN(C)CCCNc1cc(N2CCN(C3CCCCC3)CC2)c2noc3c2c1C(=O)c1ccccc1-3	/	-27.4	i	-16.3%	57.9%
Cc1cccc(N2CCN(S(=O)(=O)c3cc(C(=O)Nc4ccc(Oc5ccccc5)cc4)ccc3F)CC2)c1C	/	?	-27.2%	?	-25.5%
O=C(c1ccccc1F)N1CC(=O)N2[C@@H](CO)[C@H](c3ccc(Br)cc3)[C@@H]2C1	/	14.0	/	/	/
O=C(COC(=O)c1ccccc1Nc1ccc(SC(F)F)cc1)NC1CC1	-28.8%	-71.0*	-6.5%	3.4%	-3.7%
COCCCn1c(N)c(C(=O)OCCOC)c2nc3ccccc3nc21	-0.5%	6.6	-11.7%	0.0%	-9.1%
O=C(CSc1nc(-c2ccco2)cc(C(F)(F)F)n1)Nc1ccc(C(=O)N2CCCCC2)cc1	11.2µM*	31.3	-16.2%	?	-28.4%
CC(C)CC(=O)N1CCN(S(=O)(=O)c2ccc(C3CCCCC3)cc2)CC1	11.2µM*	-27.5	/	?	/
Cc1ccc(NC(=O)c2ccccc2NS(=O)(=O)c2ccc(Cl)s2)cc1S(=O)(=O)N1CCOCC1	?	-82.1*	-23.4%	?	?
O=C(Nc1cccc(NC(=O)c2ccccc2Cl)c1)c1cccs1	?	-81.5*	-2.9%	0.0%	-9.9%
Cc1cc(S(=O)(=O)N2CCN(Cc3noc(CCC(=O)N4CCCCC4)n3)CC2)ccc1F	/	-109.8*	-10.1%	-3.8%	-5.6%
CC1CCN(CCc2nc3cc(NC(=O)COc4ccc(Cl)cc4)ccc3n2C)CC1	11.2µM*	?	-13.3%[7.34 µM]	-21.7%	-4.1%[7.34 µM]
C[C@H]1[C@@H](NS(=O)(=O)c2cccc([N+](=O)[O-])c2)CC[C@@]23CCCN2C(=O)CCC[C@@H]13	/	10.7	/	/	/
CCc1ccc(CNC(=O)CCn2c(=O)c3cccn3c3ccc(F)cc32)cc1	/	?	0.4%	-2.3%	-3.3%
COc1ccc(C(C)=O)cc1CSc1nnc(Nc2ccccc2)s1	?	-70.0*	-13.6%	?	?
SMILES	HCV inhibitor	HCMV inh	Vaccinia mCherry	FMDV inh	Vaccinia Venus
Cc1cc(=O)oc2cc(Oc3ncccc3[N+](=O)[O-])ccc12	5.4%	-8.2	-13.3%	0.0%	-1.4%
CC1CCN(S(=O)(=O)c2cn(CC(=O)Nc3ccc(F)c(Cl)c3)c(=O)c3ccccc23)CC1	/	-62.8*	-16.8%	0.3%	-2.7%
COc1ccc(-c2noc(CSc3nc4ccccc4[nH]3)n2)cc1	/	?	-13.8%	-19.2%	-16.8%
CCCCN(C)CCCNC(=O)Cn1ncc2c3ccccc3n(Cc3ccccc3)c2c1=O	/	-2.6	-2.4%	-12.4%	-14.9%
Cc1nc2ccccc2n1CCc1nc2c3ccccc3nc(SCC(=O)Nc3ccc(Br)cc3F)n2n1	/	-5.6	1.3%	-7.7%	1.7%
O=C1CCC[C@H]2[C@@H](Cc3ccccc3)[C@@H](NS(=O)(=O)c3ccc([N+](=O)[O-])cc3)CC[C@]23CCCN13	/	-30.0	/	/	/
Cc1ccc(Cn2c(C(=O)O)c(CNCc3ccccc3Cl)c3ccc(C)cc32)cc1	/	14.2	?	?	?
Cc1ccc(-n2ncc3c2CCCC3NC(=O)c2ccccc2N2CCOCC2)cc1C (configuration not stated)	-27.0%	-21.0	-8.1%	-29.8%	-20.6%
Cc1ccc(OCC(=O)Nc2ccc3c(c2)nc(CCN2CCC(C)CC2)n3C)cc1	12.6µM*	-70.3*	-11.6%	-11.4%	-29.6%
Cn1c(=O)c(C(=O)COC(=O)c2cc(C3CC3)nc3ccccc23)c(N)n(Cc2ccccc2)c1=O	3.55µM*	5.8	i	?	-20.5%
CCc1cccc2c(C(=O)CN3C(=O)N(C)C4(CCCCC4)C3=O)c[nH]c12	7.08µM*	-20.8	/	-12.3%	/
Cc1ccc(NC(=O)CSc2ccc(Br)cc2)cc1S(=O)(=O)N1CCOCC1	31.6µM*	-33.1	?	?	-15.0%
COC(=O)c1c(NC(=O)c2ccc(C(=O)c3ccccc3)cc2)sc2c1CC(C)(C)NC2(C)C	/	-14.0	-24.9%	-13.1%	?
Cc1cc(/C=C2\SC(=S)N(C)C2=O)c(C)n1-c1ccccc1O	7.08µM*	0.0	?	?	2.7%
O=C(NC1CCCc2ccccc21)c1n[nH]c(=O)c2ccccc12 (configuration not stated)	22.4µM*	-31.1	-10.1%	-7.0%	-10.2%
Cc1nc(N2CCN(C)CC2)c2c3c(sc2n1)CCCC3	-15.8%	-22.2	/	-18.9%	/
CCOc1ccc(N(CC(=O)NCCc2ccc(C)cc2)S(=O)(=O)c2c(C)noc2C)cc1	-17.1%	-69.1*	/	-12.0%	/
